Only some compounds are listed: those with a hit (about 7.3% of all), similar ones and a draw of the others.
VACV mCherry inh: qHTS for Stage-Specific Inhibitors of Vaccinia Orthopoxvirus: mCherry Reporter Primary qHTS | hit rate 0.63% among 310,000 | Potency, µM (doses to about 36.5 µM), for inactives: at the top dose activity change, negative = inhibition, hits mostly inhibitors | Vaccinia virus mCherry reporter infection, fluorescence; calls by dose curve; tested in A549 cells; further: potency means the concentration at half of the fitted maximal effect; nearly all actives have a fitted effect of over 35% in size
HCV inhibitor: qHTS Assay for Inhibitors of Hepatitis C Virus (HCV). hit rate 3.4% among 340,000. Potency, µM (doses to about 41.8 µM), without a hit: top-dose activity change, negative = inhibition, actives largely listed as inhibitors. Huh7.5.1 HCVcc-Cre infection, luciferase reporter, 44 h; active means well fitted inhibition curve with a large enough effect; inconclusive means small, poorly fitted or top-dose-only effect, or another doubt; inactive means no such curve, though single readings can be large or run the other way; further: potency means the concentration at half of the fitted maximal effect
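HCVcc-Cre virus at an moi near 0.5 was added right after compound to cells cultured 4 h from seeding (1,000 cells/well). Luciferase activity was determined 44 h later, 15 min after substrate addition at RT.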
FMDV inh: High Throughput Screening for Foot and Mouth Disease Virus Antivirals; FMDV antiviral cell-based qHTS; Potency, µM (series often up to 57.9 µM), for inactives: at the highest dose activity change, negative = inhibition, actives largely listed as inhibitors; hit rate 1.2% among 410,000; calls by dose curve; tested in HEK293T cells; further: read-out not given here; potency means the concentration at half of the fitted maximal effect; nearly all actives have a fitted effect of over 45% in size
Vaccinia Venus: qHTS for Stage-Specific Inhibitors of Vaccinia Orthopoxvirus: Venus Reporter Primary qHTS; Vaccinia virus Venus reporter expression, fluorescence; Potency, µM (top dose mostly 36.5 µM), for inactives: at the top dose activity change, negative = inhibition, usual class: inhibitors; hit rate 0.46% among 330,000; calls by dose curve; tested in A549 cells; further: potency means the concentration at half of the fitted maximal effect; nearly all actives have a fitted effect of over 30% in size
HCMV antiviral: qHTS Assay for inhibitors of the human cytomegalovirus (HCMV); activity change, negative = inhibition, % at 57.5 µM; HFF cells, HCMV-luciferase reporter, 72 h; stronger effect = lower value; hit rate 4.5% among 410,000; in the data active means activity change below about -60%; inconclusive means no clear call, values can overlap the other calls; inactive means above about -39%
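Luciferase read-out from HCMV-luciferase-infected HFFs (MOI 1 PFU/cell) 72 h post infection at 37C; compounds added after 16 h cell attachment; activity normalized between buffer-only basal and Salinomycin (10uM) inhibitor controls.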
Starred values were filed as active, the others as inactive; i = inactive; ? = inconclusive; . = not tested or not shown; ! = not active in a repeat; [ ] = dose if it differs, or a comment. On the % scale 0 is the no-effect control and ±100 the full control effect.

SMILES	VACV mCherry inh	HCV inhibitor	FMDV inh	Vaccinia Venus	HCMV antiviral
COc1ccc(N2CC(C(=O)Nc3ccccc3N3CCCC3)CC2=O)c(OC)c1 (stereo unspecified)	?	8.91µM*	-11.0%	?	-22.4
COc1cccc(CN2C(=O)c3ccccc3Sc3ccc(C(=O)NCCc4ccc(Cl)cc4)cc32)c1	-23.6%	.	8.5%	-12.7%	9.2
COc1ccc(C2=Nc3ccccc3N(C(=O)c3ccc4ncccc4c3)C2C(=O)NC2CCCC2)cc1 (stereo unspecified)	?	.	40.8%	-25.4%	-77.7*
CC(C)(C)c1ccc(C(=O)NCc2ccc(Cl)cc2)cc1	-12.0%	1.4%	.	?	-16.0
CCOc1cccc(N(C(=O)C2COc3ccccc3O2)C(C(=O)NC2CCCCC2)c2ccc(O)cc2)c1 (stereo unspecified)	-8.8%	14.8%	-23.9%	-15.6%	117.6
CCCCOc1ccc(C(=O)NCC(=O)NCCOc2ccccc2OC)cc1	.	12.6µM*	-11.8%	.	-0.7
CC1CCCC(C)N1C(=O)c1ccccc1Nc1ccc(SC(F)F)cc1 (stereo unspecified)	.	2.82µM*	-27.0%	.	-20.0
COc1ccc(-c2sc3cc4c(cc3c2-c2ccc(OCCN3CCOCC3)cc2)OCO4)cc1	-20.1%	-48.6%	-22.5%	-8.6%	12.1
COc1ccc(NC(=O)CCSc2nc(-c3ccco3)cc(C(F)(F)F)n2)cc1OC	-9.0%	.	-7.9%	2.8%	-14.9
CC=C1C2C=C(C)CC1(N)c1ccc(=O)[nH]c1C2 (stereo unspecified)	-17.9%	.	-7.0%	-8.9%	.
CCOC(=O)N/N=C/c1c(C)nn(-c2cccc(C(F)(F)F)c2)c1Cl	?	2.24µM*	?	?	?
Cc1ccc(C2=CC(c3ccc(N(C)C)cc3)n3nnnc3N2)cc1 (stereo unspecified)	?	?	-9.2%	-15.0%	-76.1*
C=C1C(=O)OC2C1CCC(C)C1(O)C=CC(=O)C21C (stereo unspecified)	?	8.91µM*	39.8µM*	-26.0%	-108.0*
CCN(CC)S(=O)(=O)c1ccc(C(=O)Nc2nnc(COC)o2)cc1	.	17.8%	-16.8%	.	-63.5*
C#CCN(Cc1nc(N2CCOCC2)c2ccc(Cl)cc2n1)Cc1ccco1	-8.3%	.	-7.2%	6.1%	.
COc1ccc(NC(=O)C(CC(C)C)NC(=O)C2CCCCC2)c(OC)c1 (stereo unspecified)	-1.4%	-5.9%	316µM*!	-7.7%	?
O=C(CCc1ccncc1)NC1CCCc2c1cnn2-c1ccc(F)cc1F (stereo unspecified)	-4.4%	12.6µM*	?	-11.7%	-73.2*
CCOC(=O)c1c(NC(=O)/C=C/C(=O)O)sc(C)c1-c1ccc(Cl)cc1	.	-11.8%	?	.	-9.6
CCOc1ccc(Oc2ccc(Cl)cc2NC(=O)CCNC(C)=O)cc1	i	-11.7%	-21.6%	-8.5%	-65.5*
Cc1ccc(CCNC(=O)c2ccc3c(c2)N(Cc2ccc(F)cc2)CCS3)cc1	-14.6%	.	1.0%	-16.1%	1.5
CCOc1ccc(Nc2oc(-c3ccc(COc4ccc(OC)cc4)o3)nc2C#N)cc1	?	.	-19.5%	-24.2%	-80.9*
CCn1cc([N+](=O)[O-])c(C(=O)N2N=C(c3ccc4ccccc4c3)CC2c2cc(Br)ccc2O)n1 (stereo unspecified)	14.1µM*	?	-15.7%	?	.
CCOC(=O)c1cnc2ccc(OCC)cc2c1NCCc1ccc(OC)c(OC)c1	-10.8%[7.34 µM]	.	28.2µM*	-15.3%[7.34 µM]	-8.9
OC(CN1C2=NCCCN2c2ccccc21)c1ccc2c(c1)OCO2 (stereo unspecified)	.	1.2%	2.1%	-0.2%	-31.5
CCC(Nc1ccc(-c2nc(-c3ccco3)no2)cc1[N+](=O)[O-])c1ccccc1 (stereo unspecified)	-7.8%	.	10.1%	-6.3%	12.4
Cc1nc2ccccc2n1CCc1nc2c3ccccc3nc(SCc3ccc(C#N)cc3)n2n1	-4.7%	.	-20.3%	0.0%	9.4
COCCNC(=O)c1ccc(CS(=O)(=O)c2ccc(OC)cc2)o1	-5.2%	3.5%	0.0%	0.4%	-3.1
O=C(Nc1ccc2c(c1)CCCN2C(=O)c1cccs1)c1cccc(F)c1	-3.5%	?	3.4%	-23.1%	?

Screens as filed in PubChem.
